According to PubChem BioAssay (NCATS):
Inconclusive results are not listed. A number with no mark means an inactive call. The call rests on the fitted dose curve; in most records, active means well fitted inhibition curve with a large enough effect; inconclusive means small, poorly fitted or top-dose-only effect, or effect the other way; inactive means flat fitted curve, though single readings scatter.

These molecules were tested against ATP-dependent 6-phosphofructokinase (Trypanosoma brucei brucei) (UniProt O15648) (assay: qHTS Assay to Find Inhibitors of T. brucei phosphofructokinase: hit validation (AID 492961;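 further: luminescence reports ADP formed as PFK phosphorylates fructose-6-phosphate with ATP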)). Details: T. brucei PFK, ADP-Glo luminescence; series mostly up to 51.4 µM; activity change, negative = inhibition: at the top concentration.
Procedure, shortened: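 Compounds titrated; %activity normalized to 0x and 1x enzyme controls, curve-fitted. Readout: ADP-Glo luminescence after 45 min room-temperature reaction of 1.25 nM PFK, 0.1 mM ATP, 0.5 mM F6P, pH 8.0.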
On the % scale 0 is the no-effect control and ±100 the full control effect.

Chain of ATP-dependent 6-phosphofructokinase (Trypanosoma brucei brucei) (O15648 whole entry, looked up): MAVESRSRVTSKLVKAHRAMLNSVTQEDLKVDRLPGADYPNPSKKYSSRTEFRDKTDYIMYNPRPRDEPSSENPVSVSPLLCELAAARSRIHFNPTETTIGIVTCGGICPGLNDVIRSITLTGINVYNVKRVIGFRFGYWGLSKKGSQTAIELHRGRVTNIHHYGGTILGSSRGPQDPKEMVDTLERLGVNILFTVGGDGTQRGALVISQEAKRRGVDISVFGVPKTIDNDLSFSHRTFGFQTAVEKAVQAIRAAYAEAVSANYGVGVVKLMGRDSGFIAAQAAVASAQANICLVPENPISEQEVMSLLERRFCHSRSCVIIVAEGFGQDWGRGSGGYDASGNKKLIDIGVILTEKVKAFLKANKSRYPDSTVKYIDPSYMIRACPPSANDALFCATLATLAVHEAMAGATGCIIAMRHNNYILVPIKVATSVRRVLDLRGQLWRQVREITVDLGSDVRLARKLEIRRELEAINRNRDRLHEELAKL

| Compound | activity change, negative = inhibition |
| --- | --- |
| O=C(Nc1cccc(C(F)(F)F)c1)c1cc(Br)cc(Br)c1O | -8.56% |
| CC[C@@]1(O)C(=O)OCc2c1cc1n(c2=O)Cc2cc3c([N+](=O)[O-])cccc3nc2-1 | 12.8% |
| Cc1ccccc1 | 1.94% |
| CCOc1ccc(N=Nc2ccc(N)cc2N)cc1 | -8.78% |
| COCC(=O)Nc1cc(Sc2ccccc2)ccc1N=C(NC(=O)OC)NC(=O)OC | 4.04% |
| C#C[C@]1(O)CC[C@H]2[C@@H]3CCC4=CCCC[C@@H]4[C@H]3C(=C)C[C@@]21CC | 0% |
| C[C@H]1C[C@H]2[C@@H]3CCC4=CC(=O)C=C[C@]4(C)[C@@]3(F)[C@@H](O)C[C@]2(C)[C@@]1(O)C(=O)CO | -0.413% |
| O=C(O)CN(CCN(CC(=O)O)CC(=O)O)CC(=O)O | 0.159% |
| CC1=C(/C=C/C(C)=C/C=C/C(C)=C/C=C/C=C(C)/C=C/C=C(C)/C=C/C2=C(C)C(=O)CCC2(C)C)C(C)(C)CCC1=O | -10.4% |
| CC(C(=O)O)c1ccc(N2Cc3ccccc3C2=O)cc1 (centres undefined) | -9.48% |
| C=CCSSSCC=C | 9.54% |
| C[C@]12CCC(=O)C=C1CC[C@@H]1[C@@H]2[C@@H](O)C[C@@]2(C)[C@H]1CC[C@]2(O)C(=O)COP(=O)(O)O | -12.4% |
| O=C1CSC2(CCN(CCCN3c4ccccc4Sc4ccc(Cl)cc43)CC2)N1 | -0.387% |
| C=C1C(=CC=C2CCC[C@@]3(C)[C@@H]2CC[C@H]3[C@H](C)CCCC(C)C)C[C@@H](O)C[C@@H]1O | 0% |
| CCCC(=O)O[C@]1(C(=O)CCl)[C@H](C)C[C@@H]2[C@H]3CCC4=CC(=O)C=C[C@]4(C)[C@@]3(F)C(=O)C[C@@]21C | 0% |
| COC(=O)[C@H]1[C@H]2C[C@@H]3c4[nH]c5ccccc5c4CCN3C[C@H]2C[C@@H](OC(=O)c2cc(OC)c(OC)c(OC)c2)[C@@H]1OC | 8.09% |
| O=S(=O)(O)c1cc(O)c2c(N=Nc3ccc(Nc4ccccc4)c4c(S(=O)(=O)O)cccc34)cc(S(=O)(=O)O)cc2c1 | -24.3% |

| Compound | activity change, negative = inhibition |
| --- | --- |
| CCCCC(=O)O[C@]1(C(=O)CO)[C@H](C)C[C@H]2[C@@H]3CCC4=CC(=O)C=C[C@]4(C)[C@@]3(F)[C@@H](O)C[C@@]21C | -8.39% |
| CC(C)(C)C(=O)OCOC(=O)[C@@H]1N2C(=O)[C@@H](N=CN3CCCCCC3)[C@H]2SC1(C)C | 10.7% [at 24.3 µM] |
| CC1=CCC(C(C)(C)O)CC1 (centres undefined) | 5.89% |
| CO[C@H]1C[C@@H]2CC[C@@H](C)[C@@](O)(O2)C(=O)C(=O)N2CCCC[C@H]2C(=O)O[C@H]([C@H](C)C[C@@H]2CC[C@@H](OCCO)[C@H](OC)C2)CC(=O)[C@H](C)/C=C(\C)[C@@H](O)[C@@H](OC)C(=O)[C@H](C)C[C@H](C)/C=C/C=C/C=C/1C | 15.7% |
| CC(=O)Oc1c(C)cc(OCC(O)CNC(C)C)c(C)c1C (centres undefined) | -7.91% |
| Nc1c(N=Nc2ccc(-c3ccc(N=Nc4cc(S(=O)(=O)O)c5ccccc5c4N)cc3)cc2)cc(S(=O)(=O)O)c2ccccc12 | -4.91% |
| CCCCCCCCCCCCCCCC(=O)OCC(COC(=O)CCCCCCCCCCCCCCC)OC(=O)CCCCCCCCCCCCCCC | -2.08% |
| O=CCCCC=O | -5.49% |
| C[C@@H]1CCC2[C@@H](C)[C@@H](O)O[C@@H]3O[C@@]4(C)CC[C@@H]1[C@@]23OO4 (some centres undefined) | 0.363% |
| Cc1c(C)c2c(c(C)c1O)CC[C@@](C)(CCC[C@H](C)CCC[C@H](C)CCCC(C)C)O2 | -0.163% |
| CCCCCCCC/C=C\CCCCCCCC(=O)O | -0.106% |
| CC(C)(C)NC(=O)[C@@H]1C[C@@H]2CCCC[C@@H]2CN1C[C@@H](O)[C@H](Cc1ccccc1)NC(=O)[C@H](CC(N)=O)NC(=O)c1ccc2ccccc2n1 | 5.6% |
| CC(O)CO (centres undefined) | 0.269% |
| CCC(=O)NCCC1CCc2ccc3c(c21)CCO3 (centres undefined) | -4.76% |
| CN1C(=O)CN2CCc3ccccc3C2c2cc(Cl)ccc21 (centres undefined) | 0.446% |
| COC(F)(F)C(Cl)Cl | -7.74% |
| Cc1ccccc1OCC(O)CNCCOc1ccc(C(N)=O)cc1 (centres undefined) | -9.31% |
